Source: PubChem BioAssay (University of Kansas High Throughput Screening Laboratory)
mHTT-CaM PPI inh = mutant huntingtin-calmodulin interaction inhibitors – biochemical, AlphaScreen, primary screen. hit rate 3.6% among 190,000. P42858. inhibition, % at 15 µM. AlphaScreen His-mHTT/GST-CaM binding, luminescence
Pf apPOL block = Pf-apPOL inhibitors, biochemical, fluorescence | Plasmodium falciparum apicoplast DNA polymerase (apPOL) | Recombinant Pf-apPOL, molecular beacon fluorescence, 1.5 h | inhibition, % at 10 µM | hit rate 0.25% among 210,000 | AID 1794808, 2022
Of the large screens only hits and unclear results are named; the others gave an inactive call. Only a selection was taken, and hits are over-represented in it overall. Rule as the data show it: active = inhibition above about 50%; inactive = the rest.

CN1/C(=C/c2cccc[n+]2CCO)Sc2ccccc21	none
Cc1noc(C)c1C1CCCN1C(=O)Cc1c(F)cccc1Cl (centres undefined)	none
CCn1c(-c2cc(NC(=O)C3CC3)n[nH]2)cc2c(OC)cccc21	mHTT-CaM PPI inh 50
CC1=NN(C(=O)c2ccccc2F)C(O)(c2ccc(Cl)cc2)C1 (centres undefined)	none
Cc1ccc(C(=O)Nc2c3c(nn2C(C)(C)C)CS(=O)(=O)C3)cc1	Pf apPOL block 88
Nc1ccc2nc(/C=C/c3nc4ccc(N)cc4[nH]3)[nH]c2c1	mHTT-CaM PPI inh 53, Pf apPOL block 80
CC(C)NC(=O)c1cc(-c2ccc(F)cc2)ns1	none
Cc1ccccc1C(=O)Nc1nnc(C2CC(=O)N(c3ccc(S(C)(=O)=O)cc3)C2)o1 (centres undefined)	none
COc1ccc(C)cc1NC(=O)C1c2cc(OC)c(OC)cc2C(=O)N2CCc3ccccc3C12 (centres undefined)	mHTT-CaM PPI inh 57
O=C(CN1C(=O)/C(=C/c2ccc(C(F)(F)F)cc2)Sc2ccccc21)NCc1ccccn1	none
Cc1cc(S(=O)c2cc(C)cc(C(C)(C)C)c2O)c(O)c(C(C)(C)C)c1	mHTT-CaM PPI inh 72 (no result: Pf apPOL block)
O=C(CSc1nnc(-c2ccco2)c(-c2ccco2)n1)Nc1nccs1	mHTT-CaM PPI inh 70.0
NS(=O)(=O)c1ccc2c(c1)C1C=CCC1C(c1ccc(Cl)cc1Cl)N2 (centres undefined)	mHTT-CaM PPI inh 79
Cc1nnc2cc(N3CCN(Cc4ccc(C(F)(F)F)cc4)CC3)cnn12	mHTT-CaM PPI inh 67
COc1ccccc1N1CCN(C(=O)COc2cc(C)c(Br)c(C)c2)CC1	mHTT-CaM PPI inh 56
Cc1cc(I)ccc1Nc1c([N+](=O)[O-])cc([N+](=O)[O-])c2cccnc12	none
COc1ccc(C2C(C(=O)Nc3ccccn3)=C(C)NC3=C2C(=O)CC(C)(C)C3)c(OC)c1 (centres undefined)	none
CC1C(=O)C(C)C(c2ccc(F)cc2)NC1c1ccc(F)cc1 (centres undefined)	none
CCN1c2ccccc2-n2cccc2C12CCN(C(=O)Nc1cc(C)ccc1C)CC2	none
COc1ccc(OC)c(NS(=O)(=O)c2cccc([N+](=O)[O-])c2)c1	none
CC1=NN(C(=O)C(C)C)C(O)(c2ccc(Br)cc2)C1 (centres undefined)	none
O=C(NC(Nc1cccc([N+](=O)[O-])c1)C(Cl)(Cl)Cl)c1cccc([N+](=O)[O-])c1 (centres undefined)	mHTT-CaM PPI inh 54.0
N#Cc1ccc([N+](=O)[O-])s1	none (no result: mHTT-CaM PPI inh)
COCCCNC(=O)C1CCN(Cc2cc3ccccc3n2Cc2ccccc2C)CC1	mHTT-CaM PPI inh 63.9
CC(C)CN1CCn2cc(C(=O)N3CCN(c4ccccc4)CC3)nc2C1	mHTT-CaM PPI inh 57.7
Cc1nc(N2CCN(C(=O)C3CCC3)CC2)c2c3c(sc2n1)CCCC3	none
N#CC1=C(N)SC(N)=C(C#N)C1c1cccnc1	none
O=C(NCCCN1CCCCC1)c1cc(-c2ccc(Cl)s2)nc2ccccc12	none
Cc1cccc(CN2CCCn3nc(C(=O)NCCCc4ccccc4)cc3C2=O)c1	none
O=C(CCCc1ccccc1)N1CCCn2nc(-c3cccs3)cc2C1	none
O=C(NC1CCCCCC1)c1ccc(Br)cc1	none
COc1cccc(NC(=O)CSc2nnc3ccccn23)c1	none
CC(=O)Nc1ccc(N2C(=O)CC(NCCc3cccc(F)c3)C2=O)cc1 (centres undefined)	none
CCn1ccc2oc(C)c(C(=O)N3CCN(c4cccc(C)c4C)CC3)c2c1=O	mHTT-CaM PPI inh 66
O=C(c1ccncc1)N1CCC(n2nc(-c3ccsc3)ccc2=O)CC1	none
Cc1nc2cc(NC(=O)Cc3csc(NC(=O)c4ccc(=O)[nH]c4)n3)ccc2s1	mHTT-CaM PPI inh 58.6
O=c1/c(=C/c2cccc([N+](=O)[O-])c2)sc2nc(-c3ccccc3Br)nn12	none
COc1ccccc1/C=C1\C(=O)Nc2ccc(Br)cc21	none
COc1ccccc1CCC(=O)N1CCCn2nc(-c3ccc(C)cc3)cc2C1	none
Cc1cc2c(cc1C)N[C@]1(C[C@H]3CCCC(=O)N4CC[C@@H](C1)[C@@H]34)C(=NCc1ccccc1)N2	none
CC(=O)c1ccc2c(c1)C1C=CCC1C(c1cc3c(cc1Br)OCO3)N2 (centres undefined)	none
COc1cc(NC(=O)N2CC3CCCN3c3ccccc32)cc(OC)c1OC (centres undefined)	mHTT-CaM PPI inh 62
O=C(NCCC1CCCCN1S(=O)(=O)c1cccs1)C(=O)NCc1cccnc1 (centres undefined)	none
Cc1cc(-c2ccccc2)n(-c2cc(Nc3cccc(C(F)(F)F)c3)ncn2)n1	mHTT-CaM PPI inh 93
COc1ccc(Cl)cc1NC(=O)c1cc(I)ccc1Cl	none
